The results in this text go back to PubChem BioAssay (NCI).

Compounds without any hit were thinned out: in the full panel of roughly 83,000, 20% have a hit.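 The test compound was applied at a single concentration to cells in 96-well plates for 48 hours, and percent growth was recorded.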 A number with no mark means an inactive call. The source made the active and inactive calls. The calls were made as follows: active = growth percent below 10; inactive = the rest.

What all share (assay): NCI-60 one-dose screen, 48 h (100 = growth as untreated, 0 = no growth, -100 = all killed)
Conditions in all cases: 10 µM unless noted

Experiment [1] relates to K-562 leukemia.
In experiment [2] the test system is MALME-3M melanoma.
Experiment [3] relates to MDA-MB-231 breast.
Experiment [4] concerns RXF 393 renal.
Experiment [5] relates to SF-268 CNS.
Experiment [6] deals with SF-295 CNS.
The subject of experiment [7] is SF-539 CNS.
For experiment [8], the system named is UACC-257 melanoma.
Experiment [9] relates to M14 melanoma.
For experiment [10], the system named is HCT-15 colon.
For experiment [11], the system named is HT29 colon.
In experiment [12] the test system is SNB-75 CNS.
The test system of experiment [13] is SNB-19 CNS.
The test system of experiment [14] is U251 CNS.
The test system of experiment [15] is PC-3 prostate.
Experiment [16] has as its system SK-MEL-5 melanoma.
The test system of experiment [17] is UACC-62 melanoma.
For experiment [18], the system named is SK-MEL-28 melanoma.
The test system of experiment [19] is SK-MEL-2 melanoma.
Experiment [20] deals with LOX IMVI melanoma.

Take `CN1CCc2c(sc3ncnc(N/N=C/c4ccc(Cl)c(Cl)c4)c23)C1`: the growth in [1] was 27.4%; in experiment [2], 38.6%; in [3] it was 13.7%; in experiment [4], 42.1%; in experiment [5], 61.1%; in experiment [6], 34.7%. Moreover, the growth in [7] is -61.6% (active); in experiment [8] it was 92.4%; in [9], -11.8% (active); in [10], 3.04% (active); in [11], -46.6% (active); in experiment [12], 79.5%. The growth was 42% in experiment [13]; -43.6% (active) in experiment [14]; 53.6% in experiment [15]; 86.6% in [16]; -26.8% (active) in experiment [17]; 21.4% in experiment [18]. For the same molecule, the growth in experiment [19] was 117%.

For the molecule `COC(=O)C1CCCN(S(=O)(=O)/N=C2\NC(=O)NC2=C(Cl)Cl)C1` (stereo not given), the growth in [1] was 10.9%; in experiment [2], 104%; in [3], 102%; in experiment [4], 121%; in [5], 106%; in [6] it was 104%. Besides, the growth was 105% in experiment [7]; 106% in [8]; 99.3% in experiment [9]; 80.7% in experiment [10]; 116% in [11]; 125% in [12]. Moreover, the growth in experiment [13] was 94.6%; in experiment [14] it was 95.3%; in experiment [15] it was 101%; in experiment [16] it was 101%; in experiment [17], 94%; in [18], 105%. For the same molecule, the growth in experiment [19] is 106%.

For `CC(C)(C)Nc1nc2c(OCCc3ccccc3)cccn2c1-c1ccc(O)cc1`, the growth in experiment [1] was 17.4%; in experiment [2], 62.5%; in [3], 79.6%; in [4], 21.2%; in [5], 91.3%; in experiment [6], 36%. For the same molecule, the growth in [7] was 72.9%; in experiment [8] it was 97.9%; in experiment [9] it was 63.1%; in experiment [10], 2.12% (active); in experiment [11], 14.8%; in experiment [12] it was 124%. In addition, the growth was 68.3% in [13]; 53.1% in experiment [14]; 28.8% in [15]; 50.6% in experiment [16]; 34.9% in [20]; 66% in experiment [18]. Further, the growth in [19] was 85.1%.

Regarding `N#Cc1c(-c2ccc(Cl)cc2)nc(SCc2ccccc2)nc1N1CCNCC1`, the growth is 0.363% (active) in experiment [1]; 84.4% in experiment [2]; 44.2% in [3]; 74.4% in experiment [4]; 74.2% in experiment [5]; 94.3% in [6]. Further, the growth in [7] is 75.6%; in experiment [8], 97.3%; in experiment [9], 82.1%; in experiment [10] it was 13.2%; in [11], -47.6% (active); in experiment [12] it was 69.5%. The growth in experiment [13] was 69.8%; in experiment [14], -65.6% (active); in experiment [15], 59.2%; in [16], 84.5%; in experiment [20], -71.5% (active); in [18] it was 108%.

As for `Cc1ccc(-c2nc(C(Cl)Cl)nc3cc(-c4ccccc4)nn23)cc1`, the growth in experiment [1] is 14.3%; in experiment [2] it was 3.13% (active); in experiment [3] it was 12.9%; in experiment [4], -63.8% (active); in experiment [5], 23.9%; in experiment [6] it was 10.3%. Moreover, the growth in experiment [7] was 34.4%; in experiment [8], 28.9%; in [9], -11.1% (active); in experiment [10] it was 5.49% (active); in [11] it was -43.7% (active); in experiment [12], -3.07% (active). The growth was 14.8% in [13]; -58.6% (active) in [14]; 26.8% in [15]; 67.3% in experiment [16]; 43.6% in experiment [20]; 1.35% (active) in experiment [18]. Also, the growth in [19] is 88.8%.

In the case of `N#Cc1c(-c2ccc(Cl)cc2)nc2c(-c3ccccc3)c(Nc3ccccc3)nn2c1N`, the growth in [1] is 67.3%; in experiment [2], 79.9%; in [3], 26%; in experiment [4], 78.8%; in experiment [5], 82.4%; in experiment [6], 46%. The growth in experiment [7] is 80.6%; in [8], 105%; in [9], 70.1%; in experiment [10] it was 67.2%; in experiment [11] it was 62.9%; in [12], 4.2% (active). In addition, the growth in experiment [13] was 72.8%; in experiment [14], 19.8%; in [15], 62.2%; in [16], 92.9%; in experiment [17], 62.8%; in [18], 82.5%. Moreover, the growth in [19] was 96%.

Regarding `COc1cccc(-c2nn(-c3ccccc3)cc2-c2ccnc(N3CCN(C(=O)c4ccccc4)CC3)c2)c1`, the growth was 31.4% in [1]; 89.7% in [2]; 64% in [3]; 95.7% in experiment [4]; 94.2% in [5]; 89.1% in experiment [6]. For the same molecule, the growth in [7] is 87.1%; in [8], 101%; in experiment [9], 81.2%; in experiment [10], 39.8%; in [11], 87.2%; in experiment [12] it was 65.9%. Besides, the growth in experiment [13] is 85.5%; in experiment [14], 78.4%; in experiment [15], 46.6%; in experiment [16], 49.8%; in [20], 87.5%; in [18], 84.2%.

For `Cc1c(Nc2nnc(SCC(=O)Nc3sc4c(c3C#N)CCCC4)s2)c(=O)n(-c2ccccc2)n1C`, the growth in experiment [1] was 93.5%; in [2] it was 119%; in experiment [3], 98.4%; in experiment [4], 118%; in experiment [5], 103%; in [6], 107%. Also, the growth is 102% in experiment [7]; 116% in experiment [8]; 103% in [9]; 103% in experiment [10]; 117% in experiment [11]; 127% in experiment [12]. Moreover, the growth in experiment [13] was 100%; in [14], 102%; in experiment [15], 101%; in experiment [16] it was 102%; in [20], 88.7%; in experiment [18] it was 107%. In addition, the growth in experiment [19] is 106%.
